Only some compounds are listed: those with a hit (about 5% of all), similar ones and a draw of the others.
Tb PYK inh – blocks Trypanosoma brucei pyruvate kinase; AID 624173; Potency, µM (series often up to 76.8 µM), without a hit: top-dose activity, negative = inhibition, actives largely listed as inhibitors; TbPYK enzyme, Kinase-Glo Plus ATP luminescence, 45 min; hit rate 0.12% among 410,000; further: potency means the concentration at half of the fitted maximal effect; nearly all actives have a fitted effect of over 50% in size
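Assay buffer: 50 mM TEA pH 7.2, 100 mM KCl, 10 mM MgCl2, 0.05% BSA, 0.01% Tween-20. Pyruvate kinase from T. brucei plus substrate met compound, then ADP (130 uM final). Luminescence was read post 45 min RT.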
VACV mCherry inh – inhibitors of vaccinia virus infection (mCherry reporter signal). Potency, µM (doses to about 36.5 µM), for inactives: at the highest dose activity change, negative = inhibition, hits mostly inhibitors. hit rate 0.63% among 310,000. Vaccinia virus mCherry reporter infection, fluorescence; calls by dose curve; tested in A549 cells; further: potency means the concentration at half of the fitted maximal effect; nearly all actives have a fitted effect of over 35% in size
HCMV inh – inhibitors of human cytomegalovirus | HFF cells, HCMV-luciferase reporter, 72 h; active compounds read low | activity change, negative = inhibition, % at 57.5 µM | hit rate 4.5% among 410,000 | AID 1259415; in the data active means activity change below about -60%; inconclusive means no clear call, values can overlap the other calls; inactive means above about -39%
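Screen run at 2 compound doses on HFFs infected with reporter HCMV, MOI 1 PFU/cell. Luciferase activity from cell lysates at 72 h post infection gave inhibition relative to buffer-only and Salinomycin wells.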
VACV Venus inh – inhibitors of vaccinia virus (Venus reporter) | Vaccinia virus Venus reporter expression, fluorescence | Potency, µM (top dose mostly 36.5 µM), for inactives: at the highest dose activity change, negative = inhibition, actives largely listed as inhibitors | hit rate 0.46% among 330,000 | AID 720580; calls by dose curve; tested in A549 cells; further: potency means the concentration at half of the fitted maximal effect; nearly all actives have a fitted effect of over 30% in size
LmPK inhibitor – inhibitors of Leishmania mexicana pyruvate kinase; Potency, µM (highest dose often 57.5 µM), for inactives: at the top dose activity change, negative = inhibition, hits mostly inhibitors; purified LmPK, Kinase-Glo ATP luminescence, 1 h; AID 1721; hit rate 0.37% among 290,000; Q27686; further: potency means the concentration at half of the fitted maximal effect
Target sequence (Q27686 whole entry, looked up): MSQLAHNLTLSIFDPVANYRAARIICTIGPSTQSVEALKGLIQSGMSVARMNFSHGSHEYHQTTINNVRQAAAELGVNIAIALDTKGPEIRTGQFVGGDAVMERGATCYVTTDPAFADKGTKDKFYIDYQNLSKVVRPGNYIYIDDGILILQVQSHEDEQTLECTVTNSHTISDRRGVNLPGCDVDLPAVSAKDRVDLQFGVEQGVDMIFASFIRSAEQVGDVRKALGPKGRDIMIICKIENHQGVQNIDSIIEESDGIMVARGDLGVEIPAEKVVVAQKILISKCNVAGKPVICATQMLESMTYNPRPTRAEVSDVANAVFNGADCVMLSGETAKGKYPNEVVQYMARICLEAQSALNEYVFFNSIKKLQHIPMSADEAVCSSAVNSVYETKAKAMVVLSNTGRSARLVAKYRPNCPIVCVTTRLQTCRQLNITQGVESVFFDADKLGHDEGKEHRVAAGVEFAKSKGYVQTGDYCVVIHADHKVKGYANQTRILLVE
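Kinase-Glo luminescence read after 1 h RT reaction of 0.1 nM LmPK with 0.5 mM PEP and 0.1 mM ADP. Activity scaled between uninhibited and enzyme-free controls.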
Active calls of the source: *. Unless noted, the call rests on the fitted dose curve; in most records, active means well fitted curve in the direction sought with a large enough effect; inconclusive means small, poorly fitted or top-dose-only effect, or another doubt; inactive means no such curve, though single readings can be large; an effect the other way counts as inactive or inconclusive. On the % scale 0 is the no-effect control and ±100 the full control effect.

How did CCCCOCCCNC(=O)C[C@H]1C[C@@]2(C(=O)OC)C(=C[C@H](COCc3ccccc3)O[C@@H]2C)N(Cc2ccc3c(c2)OCO3)C1=O do in these assays?
HCMV inh: 11

What do the screens show for `C[C@]12c3[nH]c4ccccc4c3CCN1C(=O)C(CC(=O)NCc1ccco1)C[C@@H]2C(=O)N1CCCCC1` (stereo partly specified)?
Tb PYK inh: 3%; VACV mCherry inh: -6%; HCMV inh: -5; VACV Venus inh: -24%

Results for CN1/C(=C\C(=S)Nc2ccccc2)C(C)(C)c2ccccc21 ?
Tb PYK inh: inconclusive; VACV mCherry inh: -7%; HCMV inh: -71*; VACV Venus inh: 72%; LmPK inhibitor: 4%

Results for CCc1ccc(/C=C2\SC(=S)N(CCCC(=O)Nc3ccccc3C(=O)O)C2=O)cc1 ?
Tb PYK inh: 8%; HCMV inh: active; LmPK inhibitor: -8%

Results for Cc1cccc(-c2cc(C(=O)Nc3ccc4c(c3)OCCO4)c3ccccc3n2)c1 ?
Tb PYK inh: 0%; HCMV inh: -37; VACV Venus inh: -5%; LmPK inhibitor: -5%

Results for Cc1cc(N/N=C/c2cccc(Cl)c2)nc(-n2nc(C)cc2C)n1 ?
Tb PYK inh: -3%; VACV mCherry inh: inconclusive; HCMV inh: -87*; VACV Venus inh: inconclusive; LmPK inhibitor: 11%

What do the screens show for `Cc1ccc(S(=O)(=O)c2nnn3c2nc(NCCc2ccccc2)c2sccc23)cc1`?
Tb PYK inh: -3%; VACV mCherry inh: inconclusive; HCMV inh: -65*; VACV Venus inh: inconclusive

What do the screens show for `COc1ccc(N2C(=O)N(Cc3ccc(C)cc3)c3ccccc3S2(=O)=O)cc1`?
Tb PYK inh: 0%; VACV mCherry inh: inconclusive; HCMV inh: -19; VACV Venus inh: -5%; LmPK inhibitor: 10%

Results for Clc1ccc(-c2nc3ccccc3[nH]2)cn1 ?
Tb PYK inh: -9%; VACV mCherry inh: 11%; HCMV inh: -33; VACV Venus inh: -16%; LmPK inhibitor: 25µM*

Results for O=C(COc1ccc(C(=O)c2ccccc2)cc1)NCc1ccc(F)cc1 ?
Tb PYK inh: -10%; VACV mCherry inh: inconclusive; HCMV inh: -76*; VACV Venus inh: inconclusive; LmPK inhibitor: 1%

What do the screens show for `COc1ccc(/C=C2\SC(=N)N(c3nccs3)C2=O)cc1OC`?
Tb PYK inh: -4%; VACV mCherry inh: -15%; HCMV inh: -94*; VACV Venus inh: -9%; LmPK inhibitor: -24%

What do the screens show for `O=C(O)CCC(=O)NNC(=O)COc1ccc(Cl)cc1Cl`?
Tb PYK inh: -11%; VACV mCherry inh: -15%; HCMV inh: -79*; VACV Venus inh: -14%; LmPK inhibitor: 2%

What do the screens show for `CCc1ccc(CNC(=O)Cn2ccc3cc(S(=O)(=O)N4CCCCCC4)ccc32)cc1`?
Tb PYK inh: 3%; VACV mCherry inh: inactive; HCMV inh: 4; VACV Venus inh: -24%

Results for Cc1cc(NC(=O)CSc2nnc(-c3ccco3)n2C)no1 ?
Tb PYK inh: -11%; HCMV inh: -60*

What do the screens show for `CCOC(=O)N1CCc2c(sc(NC(=O)C3COc4ccccc4O3)c2C(N)=O)C1` (stereo unspecified)?
Tb PYK inh: -8%; HCMV inh: -97*; LmPK inhibitor: 1%

What do the screens show for `CCOc1ccc(CCN2C(=S)N([C@@H](CC(C)C)CN3CCC[C@@H]3CN3C(=S)NC[C@@H]3CC(C)C)C[C@@H]2Cc2ccc(O)cc2)cc1`?
Tb PYK inh: -5%; VACV mCherry inh: 5%; HCMV inh: -98*; VACV Venus inh: -15%

What do the screens show for `COc1ccc(C(=O)NCCn2ccc3ccccc32)cc1`?
Tb PYK inh: 6%; HCMV inh: -25; VACV Venus inh: inconclusive; LmPK inhibitor: -4%

Results for NC(=O)CCC(C(=O)O)N1C(=O)C2C3CCC(C3)C2C1=O (stereo unspecified) ?
Tb PYK inh: 4%; VACV mCherry inh: -8%; HCMV inh: -17; VACV Venus inh: -11%

What do the screens show for `CSc1nnc(-c2cccs2)n1-c1ccccc1`?
Tb PYK inh: -5%; VACV mCherry inh: -1%; HCMV inh: 15; VACV Venus inh: 0%; LmPK inhibitor: 0%
